# Among all 1,200 compounds or so, about 170 (14%) were called active. The rule behind the calls is not given here. Not all results are given here. Potency and affinity values are given separately.
# Test: twin-arginine translocation blockade, bacterial reporter – cherry-pick, set 2, plate reader, dose response (AID 504941)
# Details: E. coli Tat transport reporter; series mostly up to 38 µM; activity change, negative = inhibition: at the top concentration
row,SMILES,"activity change, negative = inhibition"
1,CN(C(=O)COC(=O)c1cccc(S(=O)(=O)N2CCOCC2)c1)C1CCS(=O)(=O)C1 (stereo unspecified),6.11% (inactive)
2,CC(C)C(C(=O)NC1CCCC1)N(CC1CCCO1)C(=O)CNS(=O)(=O)c1ccccc1 (stereo unspecified),-0.216% (inactive)
3,CCOc1nc(Nc2ccc(OC)c(Cl)c2)nc(OCC)n1,-7.13% (inactive)
4,Cc1ccc(C)c(N2CCN(c3ccc4cc(S(=O)(=O)N5CCCCC5)ccc4n3)CC2)c1,10.4% (inactive)
5,O=C(CCCc1nc2ccccc2s1)NC1CCOC1=O (stereo unspecified),-11.4% (inactive)
6,Clc1ccccc1-c1ccc2ncnc(NCc3cccnc3)c2c1,7.13% (inactive)
7,Cc1ccc(S(=O)(=O)Nc2ccnc(-c3cccnc3)n2)cc1,9.87% (inactive)
8,CC1CC(OC(=O)C(O)c2ccccc2)CC(C)(C)N1C (stereo unspecified),-5.37% (inactive)
9,CC1CCN(CC[C@H]2CCCN2S(=O)(=O)c2cccc(O)c2)CC1,8.51% (inactive)
10,CC1CCN(C(=O)c2ccc(S(=O)(=O)N3CCCC3)cc2)CC1,10.2% (inactive)
11,COc1ccc(/C=C/C(=O)OCc2cc(=O)n3c(n2)sc2ccccc23)cc1,-12% (inactive)
12,CCN1CCN(C(=O)C(NS(=O)(=O)c2ccc3nc(C)sc3c2)C(C)C)CC1 (stereo unspecified),-20.5% (inactive)
13,O=C(CCNC(=O)c1ccc([N+](=O)[O-])cc1)Nc1cccc(S(=O)(=O)N2CCCCCC2)c1,-10.6% (inactive)
14,O=C(NCCc1ccccc1)c1ccc2c(c1)OCCCO2,-10.6% (inactive)
15,O=C(CN1CCN(c2ccc(O)cc2)CC1)Nc1ccc2c(c1)OCCO2,21.3% (inactive)
16,Cc1cc(Cl)c(S(=O)(=O)NC(C(=O)O)C(C)C)cc1OCC(=O)NC1CCCCC1 (stereo unspecified),-0.619% (inactive)
17,C[C@@H]1CN(c2c(F)c(F)c3c(=O)c(C(=O)O)cn(C4CC4)c3c2F)C[C@H](C)N1,303% (inactive)
18,Nc1nc(=O)n(C2CC(O)C(CO)O2)cc1F (stereo unspecified),181% (inactive)
19,CCNC(=S)NCCN1CCOCC1,7.35% (inactive)
20,O=C(Nc1ccc2c(c1)OCCO2)c1ccc(Cl)c(S(=O)(=O)N2CCCCC2)c1,6.22% (inactive)
21,CCCc1cc(=O)[nH]c2nnc(SCC(=O)Nc3ccc4c(c3)OCCO4)n12,1.25% (inactive)
22,C=CCN(CC=C)S(=O)(=O)c1ccc(NC(=S)NC(=O)C2CC2)cc1,-41.6% (inactive)

row,SMILES,"activity change, negative = inhibition"
1,COc1ccc(-c2cc(C(=O)Oc3ccc([N+](=O)[O-])cc3)c3ccccc3n2)cc1,30.5% (inactive)
2,COc1ccc(-c2cc(C)no2)cc1S(=O)(=O)NCCCN1CCCCCC1,9.9% (inactive)
3,CCOc1ccc2[nH]c(C)c(CN3CCCCC3)c(=O)c2c1,17.6% (inactive)
4,Cc1cc(-n2c(C)cc(C(=O)COc3cccnc3[N+](=O)[O-])c2C)no1,0.514% (inactive)
5,O=C(N1CCCC1)C12CC3CC(C1)CC(C(=O)N1CCCC1)(C3)C2,4.29% (inactive)
6,COc1cc(C(=O)NCCOC(=O)c2cccc(N(C)C)c2)cc(OC)c1OC,-12.9% (inactive)
7,C/C(=N\NC(=O)c1cccc(O)c1)c1cccc(NC(=O)c2ccc(F)cc2)c1,7.5% (inactive)
8,Cc1cc(C)cc(-n2c(C)cc(/C=C3\C(=N)N4N=C(CC(C)C)SC4=NC3=O)c2C)c1,7.24% (inactive)
9,COc1ccc(NS(=O)(=O)c2ccc(NC(=O)Cc3cccs3)cc2)cc1,12.2% (inactive)
10,O=S(=O)(N1CCCCC1)N1CCN(c2ccccc2F)CC1,-1.04% (inactive)
11,CCOC(=O)C(C(=O)Nc1ccc(C)cc1)C1CCCCC1 (stereo unspecified),17.6% (inactive)
12,Cc1ccccc1NC1=NC(=S)N(c2ccccc2)C12CCOC(C)(C)C2 (stereo unspecified),-0.879% (inactive)
13,CC(CN1CCOCC1)(NS(=O)(=O)c1ccccc1)c1ccccc1 (stereo unspecified),-6.65% (inactive)
14,CC(C)OC(=O)c1c(NC(=O)c2ccco2)sc2c1CCCC2,-6.21% (inactive)
15,CCOC(=O)CC(=O)Nc1ccccc1C(=O)O,-1.16% (inactive)
16,O=C(O)CCC(=O)Nc1sc2c(c1C(=O)Nc1cccc3ccccc13)CCCCC2,-7.8% (inactive)
17,CCCCNC(=O)CCCn1c(=O)[nH]c2ccc(Br)cc2c1=O,-10.4% (inactive)
18,O=C1OCc2ccc(NC(=O)C3CC3)cc21,-7.47% (inactive)
19,OCCN1CCN(C(=S)Nc2ccc(Oc3ccccc3)cc2)CC1,-21.3% (inactive)
20,Cc1ccc(CS(=O)(=O)CCC(=O)NCCCN2CCCC2)cc1,2.96% (inactive)
21,Cc1ccc(CC(=O)NCCS(=O)c2ccc(Cl)cc2)cc1 (stereo unspecified),12.3% (inactive)
22,O=C(CN1C(=O)NC2(CCCCC2)C1=O)NCc1cccs1,22.5% (inactive)

row,SMILES,"activity change, negative = inhibition"
1,COCn1c(-c2cccc(Br)c2)nc2ccccc21,21.4% (inactive)
2,CSc1ccccc1OCc1cc(C(=O)N(C)Cc2c(C)n[nH]c2C)no1,12.3% (inactive)
3,COc1cc(Cl)ccc1OCc1cc(C(=O)NCC(C)(C)N2CCOCC2)no1,-6.94% (inactive)
4,NS(=O)(=O)c1ccc(NC(=O)CSc2nnc(-c3ccc(O)cc3)o2)cc1,8.57% (inactive)
5,O=C(CSc1nnc(-c2cccnc2)o1)Nc1ccc(Cl)cc1,12.1% (inactive)
6,CC(=O)N1Cc2cc([N+](=O)[O-])ccc2Oc2ccccc21,12.2% (inactive)
7,CC(=O)NC(Cc1cnc[nH]1)C(=O)O (stereo unspecified),6.77% (inactive)
8,CCCN(C(=O)Cn1c(C(F)(F)F)nc2ccccc21)C1CCS(=O)(=O)C1 (stereo unspecified),8.26% (inactive)
9,O=C(NCc1ccccc1)c1ccc(Br)o1,-13.9% (inactive)
10,O=C(NCc1ccccc1)c1ccc(F)c(F)c1,7.16% (inactive)
11,Cc1ccc(OCCNC(=O)c2cc(-n3cnnc3)ccc2Cl)cc1C,-6.14% (inactive)
12,C[C@@H]1O[C@@H](Oc2c(-c3ccc(O)c(O)c3)oc3cc(O)cc(O)c3c2=O)[C@H](O)[C@H](O)[C@H]1O,12.2% (inactive)
13,COc1ccc(Cl)cc1NC(=S)NCc1cccnc1,22.5% (inactive)
14,CC(C)N1CCc2c(sc(NC(=O)c3ccc(S(=O)(=O)N4CCc5ccccc54)cc3)c2C(N)=O)C1,34.7% (inactive)
15,CC(NC(=O)c1ccc([N+](=O)[O-])o1)C12CC3CC(CC(C3)C1)C2 (stereo unspecified),15.2% (inactive)
16,COc1ccccc1N1CCN(C(=O)c2cc3c(=O)n4ccccc4nc3s2)CC1,11% (inactive)
17,Cc1ccc(NC(=O)CSc2nccn2C)cc1F,17% (inactive)
18,CCCNC(=O)c1cc(C)no1,6.59% (inactive)
19,COc1ccc(NC(=O)Cn2ncc(Cl)c(Cl)c2=O)cc1S(=O)(=O)N1CCOCC1,2.91% (inactive)
20,COc1ccc(S(=O)(=O)N2CCC(C(=O)NCc3cccnc3)CC2)cc1OC,2.11% (inactive)
21,O=c1[nH]c2ccc(S(=O)(=O)N3CCCCC3)cc2s1,17% (inactive)
22,CN(C)C(=S)Nc1ccc2ccccc2c1,-3.63% (inactive)

row,SMILES,"activity change, negative = inhibition"
1,O=C(Cn1cc(C(F)(F)F)ccc1=O)OCC(=O)c1ccc[nH]1,11.2% (inactive)
2,Cc1c(Cl)cccc1NC(=O)C1NC(=O)CC1c1ccccc1 (stereo unspecified),-18% (inactive)
3,COc1ccc(/C(C)=N/NC(=O)CNC(=O)c2ccncc2)c(OC)c1,-12.5% (inactive)
4,COC(=O)CSc1ccc(C#N)c(SCC(=O)OC)c1,-25.3% (inactive)
5,CCC1Oc2nc(SC)nnc2-c2ccccc2N1C(=O)c1ccccc1 (stereo unspecified),4.65% (inactive)
6,CCC(CC)C(=O)Nc1nnc(S(=O)(=O)N2CCCCCC2)s1,-1.1% (inactive)
7,CCOC(=O)c1cc(C)sc1NC(=O)C(c1ccccc1)c1ccccc1,-30.7% (inactive)
8,CCOc1ccc(NC(=O)CN2C(=O)/C(=C3\SC(=S)N(C4CCS(=O)(=O)C4)C3=O)c3ccccc32)cc1 (stereo unspecified),8.88% (inactive)
9,Cc1cc(C)c(NS(=O)(=O)c2ccc3c(c2)NC(=O)CCS3)c(C)c1,-14.1% (inactive)
10,O=C(COC(=O)/C=C/c1ccc(F)cc1)Nc1nnc(-c2ccccc2)o1,34.7% (inactive)
11,Cc1cc(C(=O)CSc2nnc(-c3ccc4c(c3)OCO4)o2)c(C)n1-c1ccc(F)cc1,3.43% (inactive)
12,O=C(Cn1cc([N+](=O)[O-])cn1)N1CCN(c2ccccc2)CC1,11.2% (inactive)
13,COC(=O)C1C(O)C(C)C(O)C(C)(O)/C=C\C=C(/C)C(=O)Nc2c(C)c(OC(C)=O)c3c(c2O)C(=O)C(C)=C2OCOC(=C23)/C(C)=C/C(C)(O)C(O)C(C)C1O (stereo unspecified),-24.2% (inactive)
14,COc1ccc(OC)c(S(=O)(=O)N2CCC(C(=O)NC3CC3)CC2)c1,19.3% (inactive)
15,COc1ccc(S(=O)(=O)N2CCC(C(=O)N3CCN(C)CC3)CC2)cc1Cl,-4.18% (inactive)
16,CCOc1ccc(NC(=O)CNC(=O)Cc2ccccc2)cc1,4.14% (inactive)
17,COC(=O)c1ccc(CNC(=O)C2CCC(=O)N(Cc3ccccn3)C2)cc1 (stereo unspecified),-28.2% (inactive)
18,CNC1=CC(=O)CC(c2ccccc2)C1 (stereo unspecified),12.6% (inactive)
19,CCCCCn1c(CNC(=O)c2cccs2)nc2ccccc21,-1.52% (inactive)
20,O=C(Nc1c2c(nn1-c1ccccc1)CS(=O)(=O)C2)c1cccs1,-5.38% (inactive)
21,O=C(COC(=O)c1cccc(S(=O)(=O)N2CCc3ccccc32)c1)Nc1ncc(C(F)(F)F)cc1Cl,14.6% (inactive)
22,Cc1cccnc1NC(=O)c1cccc(S(=O)(=O)N2CCCc3ccccc32)c1,-14% (inactive)

row,SMILES,"activity change, negative = inhibition"
1,Cc1nc(NC(=O)/C=C/c2ccccc2)sc1C(=O)N(C)C,0.771% (inactive)
2,CC(NC(=O)CSc1nc2sc3c(c2c(=O)n1-c1ccccc1)CCCC3)c1ccccc1 (stereo unspecified),6.92% (inactive)
3,CCn1c(C)cc(/C=C2/NC(=O)N(Cc3ccccc3F)C2=O)c1C,10.6% (inactive)
4,O=C(COc1ccc2c3c(c(=O)oc2c1)CCCC3)NCCCn1ccnc1,16.2% (inactive)
5,O=C(COc1ccc2c3c(c(=O)oc2c1)CCCC3)NCC(O)c1ccccc1 (stereo unspecified),4.93% (inactive)
6,c1ccc(-n2c(SCC3CCCCO3)nnc2-c2cccs2)cc1 (stereo unspecified),-12.4% (inactive)
7,Cc1noc(C)c1COc1ccccc1C(=O)NC1CCC(C)CC1 (stereo unspecified),-7.29% (inactive)
8,CCN(CC)CC(=O)N(CC(=O)Nc1c(C)cc(C)cc1C)C1CCCCC1,-9.21% (inactive)
9,O=[N+]([O-])c1ccc(O)c(/C=N/Nc2nc3ccccc3[nH]2)c1,-11.5% (inactive)
10,O=c1oc(-c2ccccc2)nc2sc3c(c12)CCCC3,-12.9% (inactive)
11,O=C(O)CCCc1nc(-c2ccc(Cl)cc2)no1,-8.66% (inactive)
12,COc1ccc(OCc2nnc(SCC(=O)N3C(C)CCCC3C)o2)cc1 (stereo unspecified),13.9% (inactive)
13,c1ccc(C2NCCc3ccccc32)cc1 (stereo unspecified),39.2% (inactive)
14,Nc1nnc(-c2cn(-c3ccccc3)nc2-c2ccc(Cl)cc2)o1,-4.94% (inactive)
15,CSc1ncccc1C(=O)OCC(=O)N(C)c1c(N)n(Cc2ccccc2)c(=O)[nH]c1=O,33.1% (inactive)
16,O=C(COC(=O)C12CC3CC(CC(Br)(C3)C1)C2)Nc1cccnc1Cl,7.63% (inactive)
17,O=C(OCC(=O)N1CCCC1=O)c1cccc(S(=O)(=O)N2CCOCC2)c1,17% (inactive)
18,COc1ccc(NC(=O)CC2(CC(=O)O)CCCC2)cn1,1.15% (inactive)

# Source: PubChem BioAssay AID504941 (Broad Institute, 2011)
